Bioassay records (PubChem)
Shown are actives, neighbours in structure and some others; about 3.5% of the full set was active somewhere.
MITF inh = MITF inhibitors, primary screen, biochemical, AlphaScreen, human. Microphthalmia-associated transcription factor (Homo sapiens), O75030. inhibition, % at 2.6 µM. AID 1259374, 2018. 0.91% of 650,000 active. AlphaScreen MITF homodimerization, bead proximity signal; in the data active = inhibition above about 50%;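 note: 0% = vehicle wells with protein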
FBW7 activator = FBW7 E3 ligase activators, primary screen, biochemical, AlphaScreen, human. F-box/WD repeat-containing protein 7 (Homo sapiens), Q969H0. AlphaScreen FBW7–phospho-cyclin E peptide binding, activator screen. normalized activity (activation), % at 26.1 µM. 0.13% of 650,000 active. AID 1259310, 2017; in the data active = normalized activity above about 1.9%;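 note: purified mutant Fbw7 with reduced substrate affinity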
TEAD-YAP inh = TEAD-YAP interaction inhibition, primary screen, TEAD-YAP interaction inhibitor project, luminescence, HEK-TIYL cells. inhibition, % at 9.12 µM. TEAD-Gal4/YAP UAS-luciferase luminescence. 1.4% of 640,000 active; in the data active = inhibition above about 32%;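 note: 0% = median of test compound wells and 100% = reference inhibitor wells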
GPR151 activ = activators of human GPR151, primary screen, cell-based, PathHunter beta-arrestin, luminescence; PathHunter beta-arrestin GPR151 cells; G-protein coupled receptor 151 (Homo sapiens), Q8TDV0; activation, % at 11.2 µM; 1% of 650,000 active; in the data active = activation above about 4.9%;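 note: 0% = median of compound wells and 100% = cells with positive control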
Starred values were filed as active, the others as inactive; . = no result given.

SMILES	MITF inh	FBW7 activator	TEAD-YAP inh	GPR151 activ
NC(=O)c1cccc2c1NC(C(=O)O)C1CC=CC21 (stereo unspecified)	57*	-2	0	0
CC(=O)Nc1ccc(NC(=O)c2ccnc(N3CCCC3CO)c2)cc1 (stereo unspecified)	11	0	5	-1
O=C(Cc1ccc(Br)cc1)c1ccc(O)cc1O	-1	0	-17	0
CN(Cc1ccccc1)S(=O)(=O)c1cc(C(=O)Nc2ccc(Br)cc2)ccc1F	-2	0	41*	1
CCOC(=O)c1cc(CC)sc1NC(=O)c1cc([N+](=O)[O-])ccc1N1CCCCCC1	18	0	-2	0
O=C(CC(NCc1ccco1)C(=O)O)Nc1ccc(Oc2ccccc2)cc1 (stereo unspecified)	6	0	-2	1
O=C(Nc1ccc(O)cc1)c1ccc2ccccc2c1	-2	0	47*	-1
Cn1c(-c2ccccc2)cn2cc(-c3cccc([N+](=O)[O-])c3)nc12	3	0	99*	-8
CC1=C(C(=O)OCC(C)C)C(c2coc3ccc(C)cc3c2=O)C2=C(CC(c3cccs3)CC2=O)N1 (stereo unspecified)	-3	1	5	-2
O=[N+]([O-])c1ccc(Oc2ccccc2O)c2c1no[n+]2[O-]	66*	-2	-13	-3
COc1ccc(C2C(C(=O)OC(C)C)=C(C)NC3=C2C(=O)CC(c2ccccc2)C3)cc1Br (stereo unspecified)	9	1	6	-1
c1ccc(CNc2ccnc(Nc3ccc(N4CCOCC4)cc3)n2)cc1	10	0	41*	1
CC(=O)N1C(=O)/C(=C2\SC(=S)N(c3ccccc3F)C2=O)c2ccccc21	-3	0	0	0
COc1ccc(-c2cn3cc(C)ccc3n2)cc1OC	4	0	-5	-8
O=C(Nc1ccc(O)c(C(=O)O)c1)c1ccc(Br)cc1	5	0	5	-2
O=C(CSc1nnc(NC(=O)Cc2ccccc2)s1)NCC1CCCO1 (stereo unspecified)	-6	0	-7	-1
O=C(Cn1c2ccccc2n2nc(-c3cccs3)nc12)c1ccccc1	-3	0	-7	1
O=C(O[C@@H]1Cc2c(O)cc(O)cc2O[C@@H]1c1cc(O)c(O)c(O)c1)c1cc(O)c(O)c(O)c1	77*	0	2	-1
CCOc1ccccc1CN1CCN(C2CCCC2)CC1CCO (stereo unspecified)	3	0	-4	1
COc1ccc(OCCOCCOc2ccccc2C=O)cc1	-7	0	46*	-1
CCCNc1nc(Nc2ccc(N3CCOCC3)cc2)nc2c1ncn2-c1ccsc1	10	0	47*	4
Oc1ccccc1-c1ccc2c(-c3ccc(N4CCNCC4)cc3)[nH]nc2n1	8	0	61*	1
COc1ccc(-c2nnc(SCC(=O)c3ccc[nH]3)o2)cc1	-5	0	39*	-4
O=C(O)CCCC(=O)Nc1nc(-c2ccccc2)cs1	-13	0	5	-2
CCN(Cc1ccccc1)S(=O)(=O)c1cc(C(=O)Nc2ccc(Oc3ccccc3)cc2)ccc1F	2	0	66*	1
SMILES	MITF inh	FBW7 activator	TEAD-YAP inh	GPR151 activ
CCCCC1CN(CC(=O)NCC2CCN(CCOC)C2)Cc2ccccc2O1 (stereo unspecified)	2	0	-1	0
COC(=O)c1ccc(C2NC(=O)c3c(sc4c3CCCC4)N2)cc1 (stereo unspecified)	-4	0	-8	0
O=C(COc1ccc(Oc2ccccc2)cc1)NCc1cn2ccccc2n1	14	0	55*	-1
COCCNC(=O)/C(=C\C=C/c1ccccc1)NC(=O)c1ccccc1	9	0	8	1
O=C(NC1CCCC1)C1CCC(=O)N1C1CCCCC1 (stereo unspecified)	4	0	4	4
COc1ccc2c(c1)CC(c1cnc3ccc(-c4cn[nH]c4)cc3n1)CO2 (stereo unspecified)	11	1	33*	0
COc1ccc(N2CCN(CC(O)COc3ccc(Cl)cc3)CC2)cc1 (stereo unspecified)	5	0	-4	0
COc1cc(Nc2nccn3c(-c4ccc(F)c(Cl)c4)cnc23)cc(OC)c1OC	22	-1	53*	-1
Cn1nc(CC(=O)Nc2c(F)cccc2F)c2ccccc2c1=O	13	0	41*	0
Brc1cnc(NC2CCN(Cc3ccccc3)CC2)nc1	-2	0	44*	-1
